Assay outcomes as filed in PubChem.
D2 ag-1 – Beta-Arrestin HTS for Positive Allosteric Modulators of the Human D2 Dopamine Receptor: Agonists; D(2) dopamine receptor (Homo sapiens), P14416; DiscoveRx PathHunter D2 beta-arrestin, luminescence, 90 min; 100% = 57 uM dopamine signal; activation, % (concentration not given with the values); 360,000 compounds, 0.084% hits; in the data active means activation above about 40%; inconclusive means between about 15% and that limit
Target sequence (P14416 whole entry, looked up): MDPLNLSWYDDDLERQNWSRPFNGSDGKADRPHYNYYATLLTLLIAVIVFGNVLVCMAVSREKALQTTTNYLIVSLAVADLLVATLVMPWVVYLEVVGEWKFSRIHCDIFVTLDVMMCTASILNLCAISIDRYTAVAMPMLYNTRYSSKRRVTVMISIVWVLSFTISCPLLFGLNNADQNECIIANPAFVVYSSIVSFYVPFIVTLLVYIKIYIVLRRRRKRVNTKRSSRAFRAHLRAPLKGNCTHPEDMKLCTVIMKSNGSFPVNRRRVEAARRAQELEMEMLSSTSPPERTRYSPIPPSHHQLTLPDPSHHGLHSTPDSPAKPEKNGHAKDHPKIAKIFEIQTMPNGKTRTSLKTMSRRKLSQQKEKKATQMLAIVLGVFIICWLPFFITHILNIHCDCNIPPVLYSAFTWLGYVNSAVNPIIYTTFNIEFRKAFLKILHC
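Agonist mode: compounds alone added to overnight-plated D2 PathHunter cells for 90 min at 37 C, with 57 uM final dopamine (EC100) defining full response. Beta-arrestin recruitment detected by chemiluminescent reagent, read after 1 h at ambient temperature.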
D2 ag-2 – HTS Assay for Allosteric Agonists of the Human D2 Dopamine Receptor: Primary Screen for Agonists; HEK293 T-REx D2 cells, calcium flux agonist mode; 340,000 compounds, 0.53% hits; D(2) dopamine receptor (Homo sapiens), P14416; activation, % at 2 µM; AID 485358, 2010;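 active means activation over 3 SD above normal in the single-dose calcium agonist read, cut at about 30% in these data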
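Tetracycline-induced HEK293 T-REx cells with force-coupled D2 receptor, plated overnight at 30 C, loaded with no-wash calcium dye. After a 10 s baseline, compound was pin-added and calcium flux read kinetically for 180 s; calcium rises flagged agonists.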
D2 antag – HTS Assay for Allosteric Antagonists of the Human D2 Dopamine Receptor: Primary Screen for Antagonists; D(2) dopamine receptor (Homo sapiens), P14416; HEK293 TREx D2 cells, calcium flux, dopamine EC80; inhibition, % at 10 µM; 340,000 compounds, 2% hits; AID 485344, 2010; in the data active means inhibition above about 30%; inactive means below that, where a call was filed
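Tetracycline-induced HEK293 T-REx cells expressing D2 force-coupled to calcium signalling were dye-loaded, exposed to compound for 180 s, then challenged with an EC80 of dopamine; calcium flux was followed kinetically for a further 180 s.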
D2 PAM-1 – HTS Assay for Positive Allosteric Modulators of the Human D2 Dopamine Receptor: Primary Screen for Potentiators | D(2) dopamine receptor (Homo sapiens), P14416 | HEK293 T-REx D2, calcium flux, EC20 dopamine potentiation | potentiation, % at 10 µM | 340,000 compounds, 0.34% hits | AID 485347, 2010;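 active means potentiation over 3 SD above the plate norm, cut at about 30% in these data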
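Primary screen. Calcium kinetics in induced HEK293 T-REx D2 cells: compound pre-addition 180 s, EC20 dopamine, 180 s more.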
D2 PAM-2 – Beta-Arrestin HTS for Positive Allosteric Modulators of the Human D2 Dopamine Receptor: Potentiators | D(2) dopamine receptor (Homo sapiens), P14416 | DiscoveRx D2 beta-arrestin cells, luminescence, 90 min; 100% = 57 uM dopamine signal | potentiation, % (no concentration beside the values) | 360,000 compounds, 0.23% hits | AID 624464, 2012; in the data active means potentiation above about 50%; inconclusive means mostly about 30% to 49%
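PathHunter D2 cells, attached overnight at 37 deg C, received compound in DMSO plus dopamine at EC20 (50 nM final) for 90 min at 37 deg C. Beta-arrestin recruitment was read as luminescence after 1 h with detection reagent at ambient temperature.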
Numbers stand for hits; i = inactive; ? = inconclusive; nt = no result given; ! = not active in a repeat. Hits are enriched below; roughly 2.4% of the tested compounds scored in any of these assays.

SMILES | D2 ag-1 | D2 ag-2 | D2 antag | D2 PAM-1 | D2 PAM-2
CC1=C(/C=C/C(C)=C/C=C/C(C)=C/C(=O)Nc2ccc(O)cc2)C(C)(C)CCC1 | i | i | i | i | 56!
CC1CCN(CCCCOc2ccccc2Br)CC1 | i | i | 91 | i | i
O=C(CSC1=NCCN1)Nc1cccc(C(F)(F)F)c1 | i | i | 75 | i | i
COc1cc(/C=C2\SC(=Nc3ccccc3)NC2=O)cc(Cl)c1O | i | 74.4 | 38.5 | i | i
COc1cc(/C=N/Nc2cc(C)nc(NS(=O)(=O)c3ccc(C)cc3)n2)ccc1O | i | i | i | i | i
CCN(CC)CCN(C(=O)c1ccc2c(c1)CCCC2)c1nc2ccc(F)cc2s1 | i | i | i | i | i
COc1ccc(CCN2CC(C(=O)N(C)CC(=O)Nc3ccc(F)c(F)c3F)CC2=O)cc1OC (stereo not given) | i | nt | nt | nt | i
Cn1c(=O)c2c(SCC(=O)NCc3ccco3)nc(-c3cccc(F)c3)nc2n(C)c1=O | nt | i | nt | i | nt
N#CCc1ccc(C(=O)c2ccccc2)s1 | i | i | 40 | i | i
Cc1onc(C(=O)N2CCN(c3ccccc3F)CC2)c1-c1ccccc1Cl | i | i | i | 34 | i
C/C(=N\OC(=O)Nc1ccc(Cl)cc1)c1ccc(F)c(F)c1 | i | i | 41 | i | i
COC(=O)[C@]1(CC(C)C)N[C@H](c2ccc(SC3CCCCC3)c(OC)c2)[C@@H]2C(=O)N(C)C(=O)[C@@H]21 | i | i | i | 32.3 | i
Cc1ccc(C(=O)NCC(c2ccc3c(c2)OCO3)N2CCOCC2)cc1C (stereo not given) | nt | nt | nt | i | nt
CCc1ccc(C(=O)c2cn(CC(=O)NCCc3ccc(OC)c(OC)c3)c3nc(C)ccc3c2=O)cc1 | nt | i | nt | i | nt
Cc1ccc2[nH]c(CSc3nnc(NC(=O)c4ccccc4C)s3)cc(=O)c2c1 | nt | i | nt | i | nt
Cc1ccc[n+](CC(=O)Nc2cccc([N+](=O)[O-])c2)c1 | i | i | 32 | i | i
O=C(COc1ccc(S(=O)(=O)N2CCCC2)cc1Cl)NCc1ccccn1 | i | i | i | i | i
CCOC(=O)c1c(NC(C)=O)c2c3c(sc2n1Cc1nc(-c2ccc(Cl)cc2)oc1C)CCCC3 | nt | i | nt | i | nt
Cc1nc(-c2ccc(Cl)cc2)sc1CCNC(=O)c1ccc(C(F)(F)F)cc1 | nt | i | nt | i | nt
CSc1nsc(SCC(=O)Nc2ccc(OC(C)=O)cc2)n1 | i | i | i | i | i
Cc1ccc(S(=O)(=O)NCC(c2cccnc2)N2CCN(Cc3ccccc3)CC2)cc1 (stereo not given) | i | i | i | i | i
N#Cc1ccc(NC(=O)Cn2c3[n+](c4ccc(C(F)(F)F)cc42)CCCCC3)cc1 | i | i | i | i | i
O=C(NC1CCCCC1)[C@H](O)[C@@H](O)C(=O)NC1CCCCC1 | i | i | 48.9 | i | i
CCc1ccc(CNC(=O)c2ccc(CS(=O)(=O)Cc3cccc(C)c3)o2)cc1 | nt | i | nt | nt | nt
Cc1ccc(NC(=O)CNCc2cccs2)c(Br)c1 | i | i | 32 | i | i
SMILES | D2 ag-1 | D2 ag-2 | D2 antag | D2 PAM-1 | D2 PAM-2
Cc1ccc(SCC(=O)NC(C)(C)C)cc1 | i | i | 37 | i | i
COc1ccccc1CN1C[C@@H]2C[C@@H](C3=Cc4cc(Cl)ccc4OC3)N3CCC[C@@]23C1=O | i | i | 31 | i | i
CC1CCCN(S(=O)(=O)c2ccc(S(=O)(=O)N3CCC4(CC3)OCCO4)cc2)C1 (stereo not given) | i | i | 40 | i | i
Oc1ccc(C2=NN(c3ccccc3)C(c3ccc(F)cc3)C2)cc1 (stereo not given) | i | i | 32.9 | i | i
O=c1[nH]c2cc3c(cc2cc1CN(CCc1ccccc1)Cc1nnnn1C1CCCC1)OCCO3 | nt | 34.9 | i | i | nt
CC(C)C(=O)Nc1nnc(Cc2ccccc2)s1 | i | i | 30 | i | i
Cc1cccc(-c2nnc(SCC(=O)NC3CCCCC3)o2)c1 | nt | nt | nt | i | nt
COc1cc2[nH]c(=S)nc(NCc3ccccc3)c2cc1OC | i | i | i | i | i
Cc1cccc(C(C)C)c1NC(=O)COC(=O)CN1C(=O)C2CC=CCC2C1=O (stereo not given) | i | i | i | i | i
O=C(NC1=NCCS1)C12CC3CC(CC(C3)C1)C2 | i | i | 50.1 | i | i
O=C(Nc1nc2n(n1)C(c1ccc(Cl)cc1)CC(c1ccc(Cl)cc1)N2)c1ccco1 (stereo not given) | i | i | 31.9 | i | i
Nc1c(C(=O)Nc2ccccc2Cl)c2ccccn2c1C(=O)c1ccccc1 | nt | i | nt | i | nt
COc1ccc(CNC(=O)Cn2c(=O)nc(-c3ccccc3)c3ccccc32)cc1OC | nt | i | nt | nt | nt
Cc1cccc(C)c1NC(=O)c1ccc2nc(CCc3ccccc3)oc2c1 | nt | i | nt | i | nt
O=C(c1ccc(-c2ccccc2)cc1)N1CCN(Cc2ccccn2)CC1 | i | nt | nt | nt | i
CCOC(=O)c1c(S(=O)(=O)NCC(=O)Nc2cccc(CC)c2)c(C)n(C)c1C | nt | i | nt | i | nt
CC1CCCC(C)N1C(=O)CSc1nnc(C2CCCCC2)o1 (stereo not given) | i | i | 90 | i | i
COc1ccc(CNC(=O)CCNS(=O)(=O)c2ccc3c(c2)CCCC(=O)N3)cc1 | nt | i | nt | i | nt
COc1ccc(NC(=S)N2CCN(C(=O)c3ccco3)CC2)cc1 | i | i | 32 | i | i
CCN(CC)c1ccc(NC(=O)c2c(OC)cccc2OC)c(C)c1 | i | i | 34 | i | i
O=C(Nc1ccc2c(c1)OCO2)c1cc(-c2ccccc2Cl)on1 | i | i | 37.3 | i | i
COc1ccc(N2CCN(C(CNC(=O)c3ccco3)c3ccco3)CC2)cc1 (stereo not given) | i | i | i | i | i
CCN(CC)CCOC(=O)c1cccc(Br)c1 | i | i | i | i | i
CC(=O)N1c2ccc(S(=O)(=O)NCCc3cccc(C)c3)cc2CC1C (stereo not given) | nt | i | nt | i | nt
O=C(NCCNC1CCC(c2ccccc2)CC1)c1ccc(F)cc1 (stereo not given) | i | i | 85 | i | i
COc1ccccc1CN1CCN(Cc2nc(-c3ccc(C)cc3)oc2C)CC1 | i | i | i | i | i
